Assay outcomes as filed in PubChem.
Rows were chosen to be rich in hits. Some 17% of all compounds tested hit in one or more screens of this group.
HT1080 IDH1KD tx: qHTS for induction of synthetic lethality in tumor cells producing 2HG: qHTS for the HT-1080-IDH1KD cell line. HT-1080 IDH1 knockdown viability, ATP luminescence, 48 h. actives 2% (n = 360,000). Potency, µM (titrated, usually from 46.1 µM), inactives show at the highest dose activity, negative = toxicity, usual class: cytotoxic;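 note: 0% = DMSO wells and -100% = cell-free medium wells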
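Using the IDH1-knockdown HT-1080 line run in the same batch and compound series as the NT line, viability after 48 h at 37 °C was determined by CellTiter-Glo luminescence and expressed as % activity.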
HepG2 viability: qHTS for Inhibitors of TGF-b: Cytotox Counterscreen; HepG2 CAGA-GFP viability, ATP luminescence, 18 h; Potency, µM (titrated, usually from 46.1 µM), for inactives: at the highest dose activity change, negative = cytotoxicity, most hits filed as cytotoxic; actives 0.76% (n = 410,000)
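CellTiter-Glo luminescence gave cytotoxicity after 18 hours at 37 degrees C. The cells were HepG2 CAGA-GFP in 1% FBS DMEM, stimulated with 500 pg/mL TGF-beta after compound addition. %Activity was normalised to no-cell wells (complete cell-killing) and DMSO (no toxicity), and curves were fitted and classified.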
TDP1 cell noCPT: qHTS for Inhibitors of human tyrosyl-DNA phosphodiesterase 1 (TDP1): qHTS in cells in absence of CPT; DT40 Tdp1-/- hTDP1 cells, no CPT, ATP luminescence, 48 h; Potency, µM (highest dose often 46.2 µM), inactives show at the top dose activity change, negative = growth inhibition, actives largely listed as inhibitors; actives 15% (n = 420,000); note: % is set by controls: 0 for no effect and ±100 for the full control effect; nearly all actives have a fitted effect of over 55% in size
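Readout: luminescence from CellTiter-Glo after 30 min in the dark at RT. Cells: DT40 Tdp1-/- with stable hTDP1, 400/well. Exposure: compounds alone, ≥48 hr, 37 °C.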
TDP1 cell CPT: qHTS for Inhibitors of human tyrosyl-DNA phosphodiesterase 1 (TDP1): qHTS in cells in presence of CPT. AID 686979, 2013. Potency, µM (top dose mostly 46.2 µM), for inactives: top-dose activity change, negative = growth inhibition, actives largely listed as inhibitors. chicken DT40 Tdp1-/-;hTDP1 cells + 20 nM CPT, ATP luminescence, 48 h. actives 12% (n = 420,000); note: % is set by controls: 0 for no effect and ±100 for the full control effect; nearly all actives have a fitted effect of over 55% in size
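Chicken DT40 Tdp1-/- cells stably complemented with human TDP1 were seeded at 400 cells/well in medium containing 20 nM camptothecin, exposed to pin-transferred compounds, and grown at 37 °C for at least 48 hr. Viability was read as ATP luminescence.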
HT1080-NT tox: qHTS for induction of synthetic lethality in tumor cells producing 2HG: qHTS for the HT-1080-NT fibrosarcoma cell line | HT-1080-NT fibrosarcoma viability, CellTiter-Glo ATP luminescence, 48 h | AID 686970, 2013 | Potency, µM (titrated, usually from 46.1 µM), without a hit: at the highest dose activity, negative = less viability, most hits filed as cytotoxic | actives 1.6% (n = 360,000);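 note: NT is the 2HG producing partner of a matched IDH1 knockdown line; 0% = DMSO-treated cells and -100% = media-only wells without cells; nearly all actives have a fitted effect of over 55% in size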
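Compounds were tested in concentration-response format on HT-1080-NT cells for 48 hours at 37 degrees C. Cell viability came from CellTiter-Glo luminescence; curves were classified by r2, response magnitude and activity.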
TGFb SMAD3 inh: qHTS for Inhibitors of TGF-b; actives 1.2% (n = 410,000); HepG2 CAGA-GFP TGF-b/SMAD3 reporter, GFP fluorescence, 18 h; TGF-beta stimulated, 500 pg/mL final; Potency, µM (highest dose often 46.1 µM), for the others: at the top dose activity, negative = inhibition, actives largely listed as inhibitors; note: % is set by controls: 0 for no effect and ±100 for the full control effect; nearly all actives have a fitted effect of over 65% in size
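TGF-beta reporter screen: HEPG2 CAGA-GFP, 1% FBS, 500 pg/mL TGF-beta final, 18 h; per-cell GFP summed per well; curves fitted and categorized by class.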
* hit, by the source's call. Calls come from the whole dose curve; as a rule, active = well fitted curve in the direction sought with a large enough effect; inconclusive = small, poorly fitted or top-dose-only effect, or another doubt; inactive = no such curve, though single readings can be large; an effect the other way counts as inactive or inconclusive. Potency is the fitted concentration of half-maximal effect.

Screening COc1ccc(NC(C)C(=O)Nc2cccc(S(=O)(=O)N3CCOCC3)c2)cc1OC (stereo not drawn) returned HT1080 IDH1KD tx -12.0%, HepG2 viability -14.1%, TDP1 cell noCPT 8.2µM*, TDP1 cell CPT 9.2µM*, HT1080-NT tox -5.7% and TGFb SMAD3 inh -4.2%.
Cc1cc2nc(C3CCN(CC4COc5ccccc5O4)CC3)[nH]c2cc1C (stereo not drawn) was read as HT1080 IDH1KD tx inconclusive, HepG2 viability -51.7%, TDP1 cell noCPT 8.2µM*, TDP1 cell CPT 7.31µM*, HT1080-NT tox 14.6µM* and TGFb SMAD3 inh inconclusive.
Screening COC(=O)c1sc(=S)n(-c2ccccc2OC)c1N returned HT1080 IDH1KD tx -0.4%, HepG2 viability -28.8%, TDP1 cell noCPT -12.1%, TDP1 cell CPT -7.3%, HT1080-NT tox 2.2% and TGFb SMAD3 inh -5.5%.
For O=C(Cn1ncc2c3ccccc3n(Cc3ccc(Cl)cc3)c2c1=O)NC1CCCCCC1 the results were HepG2 viability 1.2%, TDP1 cell noCPT -19.6%, TDP1 cell CPT 3.0% and TGFb SMAD3 inh 15.9%.
COc1cc(C=Cc2nnc3c4ccccc4cnn23)cc(OC)c1OC was read as HT1080 IDH1KD tx -2.5%, HepG2 viability -18.5%, TDP1 cell noCPT 0.82µM*, TDP1 cell CPT 3.26µM*, HT1080-NT tox 5.7% and TGFb SMAD3 inh 1.2%.
For CS(=O)(=O)N(Cc1ccccc1Cl)c1ccc(C(=O)NCc2ccccn2)cc1 the results were HT1080 IDH1KD tx 0.8%, HepG2 viability -0.4%, TDP1 cell noCPT inconclusive, TDP1 cell CPT -17.3%, HT1080-NT tox -0.8% and TGFb SMAD3 inh 8.7%.
Cc1cc2c(cc1C)NC(c1c(C)n(C)n(-c3ccccc3)c1=O)C1=C(CC(C)(C)CC1=O)N2 (stereo not drawn) was read as HT1080 IDH1KD tx -29.9%, HepG2 viability -37.3%, TDP1 cell noCPT inconclusive, TDP1 cell CPT 16.4µM*, HT1080-NT tox -29.0% and TGFb SMAD3 inh 1.2%.
Screening COc1ccc(-c2cc(C3C4C=CCCC4(C)C(=O)N3Cc3ccccc3)ccc2F)cc1OC (stereo not drawn) returned HepG2 viability -16.5% and TGFb SMAD3 inh inconclusive.
Cc1ccc(C)c(-n2cc(-c3ccccc3)nc2SCC(=O)Nc2ccccc2)c1 was read as HepG2 viability -19.1%, TDP1 cell noCPT 18.4µM*, TDP1 cell CPT inconclusive and TGFb SMAD3 inh inconclusive.
Screening CCCSC1=C(C#N)C(c2ccc(OC)cc2)C2=C(CC(C)(C)CC2=O)N1 (stereo not drawn) returned HT1080 IDH1KD tx inconclusive, HepG2 viability -30.2%, TDP1 cell noCPT 4.11µM*, TDP1 cell CPT 5.17µM*, HT1080-NT tox inconclusive and TGFb SMAD3 inh inconclusive.
CN1CCN(S(=O)(=O)c2ccc(NC(=O)Nc3cccc(Cl)c3)cc2)CC1 was read as HT1080 IDH1KD tx 18.4µM*, HepG2 viability -11.8%, TDP1 cell noCPT inconclusive, TDP1 cell CPT inconclusive, HT1080-NT tox 20.6µM* and TGFb SMAD3 inh inconclusive.
`COc1ccc(Cl)cc1C(=O)NNC(=O)c1nn(C)c(=O)c2ccccc12` gave HT1080 IDH1KD tx inconclusive, HepG2 viability -13.1%, TDP1 cell noCPT 16.4µM*, TDP1 cell CPT inconclusive, HT1080-NT tox -17.5% and TGFb SMAD3 inh inconclusive.
For CCC(=O)C1=C(c2ccc(OC)c(OC)c2)N(C(=O)CC)n2c(nnc2-c2ccc(C)cc2)S1 the results were HepG2 viability -7.3%, TDP1 cell noCPT -25.2%, TDP1 cell CPT -2.8% and TGFb SMAD3 inh 5.5%.
`CC(=O)Nc1csc2ccccc12` gave HT1080 IDH1KD tx -3.8%, HepG2 viability 11.8%, TDP1 cell noCPT -25.0%, TDP1 cell CPT 0.5%, HT1080-NT tox -2.9% and TGFb SMAD3 inh 3.5%.
`CC(C)CN1C(=O)CSCC1(C)C(=O)NC(C)C` (stereo not drawn) gave HT1080 IDH1KD tx -5.1%, TDP1 cell noCPT 4.2%, TDP1 cell CPT 30.6% and HT1080-NT tox 4.4%.
`Cc1ccc(Cn2nnc3c(=O)[nH]c(C4CCCN(C(=O)Nc5ccc(F)cc5)C4)nc32)cc1` (stereo not drawn) gave HT1080 IDH1KD tx -13.3%, HepG2 viability -3.3%, TDP1 cell noCPT 18.4µM*, TDP1 cell CPT inconclusive, HT1080-NT tox -1.5% and TGFb SMAD3 inh 25.2%.
`COc1ccc(C(=O)NCC2Cc3cc(F)cc(-c4cncnc4)c3O2)cc1` (stereo not drawn) gave TDP1 cell noCPT -30.0% and TDP1 cell CPT -12.6%.
For Cc1ccccc1NC(=O)CSc1nc(-c2ccccc2)cn1-c1ccccc1F the results were HepG2 viability -0.7%, TDP1 cell noCPT 23.1µM*, TDP1 cell CPT inconclusive and TGFb SMAD3 inh 11.2µM*.
Screening Cc1ccc(C)n1-c1nnc(N2CCC(C(=O)NCCCN3CCN(C)CC3)CC2)s1 returned HT1080 IDH1KD tx -10.4%, HepG2 viability -34.5%, TDP1 cell noCPT inconclusive, TDP1 cell CPT 25.9µM*, HT1080-NT tox -3.1% and TGFb SMAD3 inh 0.0%.
`Cc1nc(-c2ccccc2)sc1C(=O)Nc1ccc(S(N)(=O)=O)cc1` gave HT1080 IDH1KD tx -1.4%, HepG2 viability -20.3%, TDP1 cell noCPT 13µM*, TDP1 cell CPT -24.7%, HT1080-NT tox inconclusive and TGFb SMAD3 inh -16.8%.
`CCOC(=O)c1c(NC(=O)CN(C)C2CCN(C)CC2)sc(C(=O)Nc2ccccc2)c1C` gave HT1080 IDH1KD tx inconclusive, HepG2 viability -26.7%, TDP1 cell noCPT inconclusive, TDP1 cell CPT inconclusive, HT1080-NT tox inconclusive and TGFb SMAD3 inh 12.9%.
`CCCCNC(=S)NNC(=O)c1cc(-c2ccncc2)nc2ccccc12` gave HT1080 IDH1KD tx 3.3%, HepG2 viability -21.4%, TDP1 cell noCPT -22.3%, TDP1 cell CPT -15.8%, HT1080-NT tox 4.2% and TGFb SMAD3 inh -12.7%.
